These compounds were tested on KIT-autoinhibited. Details: concentration: 1 μM,replicates: in singlicate; n = 1.
In the case of `NC(=O)c1ccc(-c2cc3ncnc(SCC(=O)O)c3s2)cc1`, the “%Inh” value is reported as 22%.
For `CC(=O)c1c(-c2ccncc2)[nH]c(-c2ccncc2)c1C` [GW493036], the “%Inh” value was 0%.
For `O=C(Nc1cccc(C(F)(F)F)c1)c1cccc(Oc2ccc3nccn3n2)c1`, the “%Inh” value was 44%.
In the case of `CC(=O)Nc1nc2cnc(Nc3cc(NC(=O)c4cccc(CC(C)(C)C#N)c4)ccc3C)nc2s1`, the “%Inh” value is reported as 36%.
With `COc1ccc(Nc2nccc(N3CCC(NC(=O)c4cccc(C#N)c4)C3)n2)cc1` (stereo not shown) [GSK1379730] the “%Inh” value was 0%.
`Cl.c1ccc(Oc2ccc(Nc3ccnc4cc(-c5ccc(CN6CCNCC6)o5)ccc34)cc2)nc1` [GW567142] was tested, and the “%Inh” value was 10%.
In the case of `O=C(Nc1ccc(Oc2ccc3nc(NC(=O)C4CC4)cn3n2)c(F)c1)c1cccn(-c2ccccc2)c1=O`, the “%Inh” value is reported as 0%.
`Cl.Cl.NC[C@H](CC1CCCCC1)NC(=O)c1ccc(-c2ccnc3[nH]ccc23)s1` [GSK1581428] was tested, and the “%Inh” value was 0%.
In the case of `COC(=O)Nc1nc2cc(Oc3ccc(NC(=O)Nc4cc(C(F)(F)F)ccc4Cl)cc3)ccc2[nH]1.Cl` [GW697465], the “%Inh” value is reported as 0%.
For `CC(C(=O)NC1CCN(c2ccnc(Nc3ccc(F)cc3)n2)C1)c1ccc(Cl)cc1` (stereo not shown) [GSK1379713], the “%Inh” value was 0%.
For `O=C(NCC1CC1)c1ccc(-c2cc(C(=O)NC3CC3)ccc2F)cc1` [GW810445], the “%Inh” value was 0%.
`CCN1CCN(CCCC(=O)Nc2n[nH]c3nc(-c4ccc(O)cc4)c(Br)cc23)CC1` [SB-731579] was tested, and the “%Inh” value was 15%.
For `Cc1nnc(-c2ccc3occ(-c4ccc(S(C)=O)cc4)c3n2)o1` (stereo not shown), the “%Inh” value was 0%.

Source: article PMC5540273 (PLoS ONE, 2017)
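Further: KINOMEscan kinase panel screen.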
